Common to all, as to test: NCI-60 one-dose screen, 48 h (100 = growth as untreated, 0 = no growth, -100 = all killed)
Details in all cases: 10 µM unless noted

Experiment [1] concerns EKVX NSCLC.
The subject of experiment [2] is UO-31 renal.
For experiment [3], the system named is TK-10 renal.
The subject of experiment [4] is ACHN renal.
Experiment [5] relates to CAKI-1 renal.
For experiment [6], the system named is A498 renal.
Experiment [7] deals with CCRF-CEM leukemia.
Experiment [8] concerns MOLT-4 leukemia.
For experiment [9], the system named is SN12C renal.

The values below come from PubChem BioAssay (NCI).

Each structure is given as a SMILES string. This is part of a sample that, as a whole, favours compounds with a hit. Of some 83,000 tested, about 20% had one in any assay.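 Percent growth is the endpoint: 0 to 100 indicates growth inhibition (40 means 60% inhibition), 0 means no net growth, and negative values indicate cell death.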 A number with no mark means an inactive call. Activity calls are given as the source filed them. The calls were made as follows: active = growth percent below 10; inactive = the rest.

For the compound `CCOC(=O)C1=C(C)NC(SCc2nnc(-c3ccc(Cl)cc3)o2)=NC1c1ccc(Br)cc1` (centres undefined), the growth in experiment [1] is 71.3%; in experiment [2], 52.6%; in [3] it was 79.9%; in [4] it was 69.7%; in experiment [5] it was 67.2%; in [6], 73.2%. Besides, the results for the growth in [7] and in [8] were 43.4% and 8.29% (active), respectively.

As to `COc1ccc(/C=C2\Cc3c(Br)cccc3C2=O)c(OC)c1`, the growth in experiment [1] is 59.8%; in experiment [2], 78.3%; in experiment [3], 90.6%; in [4], 59.8%; in experiment [5], 79.4%; in experiment [6], 83.1%. For the same compound, the results for the growth in experiment [7] and in experiment [8] were 97.8% and 94.1%, respectively.

In the case of `O=C(CCc1nc2sc3c(c2c(=O)[nH]1)CCC3)NCc1cn(-c2ccccc2)nc1-c1ccccc1`, the growth in [1] was 92%; in experiment [2], 98.5%; in experiment [3] it was 89.4%; in experiment [4], 81.1%; in experiment [5], 92.5%; in experiment [6], 66.4%. For the same compound, the values for the growth in [7] and in experiment [8] were 61% and 59.6%, respectively.

`Cc1nc([C@H]2CC[C@H]3[C@@H]4CCC5=CC(=O)CC[C@]5(C)[C@H]4CC[C@]23C)cs1`: the growth in [1] was 42.2%; in experiment [9] it was 84.1%; in [3] it was 103%; in [4] it was 68.6%; in experiment [6], 74.4%; in experiment [7], 40.7%.

With `COc1ccc(/C=C(/C(=O)N2CCN(c3ccccc3)CC2)c2cc(OC)c(OC)c(OC)c2)cc1N`, the growth in experiment [1] was 41.1%; in [9], 40.1%; in experiment [2], 52.1%; in experiment [3] it was 63.5%; in [6], -2.34% (active); in experiment [7], 8.84% (active). Besides, in experiment [8], the growth is 10.1%.

Regarding `O=C1/C(=C\c2cccn2C(=O)c2ccccc2)c2ccccc2N1c1c(Cl)cccc1Cl`, the growth was 80.5% in experiment [1]; 66.8% in experiment [2]; 86.4% in [3]; 79% in [4]; 87.8% in [5]; 90.4% in experiment [6]. Further, the values for the growth in experiment [7] and in experiment [8] were 14.3% and 27.9%, respectively.

For the compound `Cc1ccc2oc(=O)cc(-c3nc4ccc([N+](=O)[O-])cc4[nH]3)c2c1`, the growth was 62.6% in experiment [1]; 59.7% in [9]; 51.7% in experiment [2]; 62% in experiment [3]; 63% in experiment [4]; 51.6% in experiment [7]. Further, the growth in [8] was 39.6%.

`O=C1/C(=C\c2cccn2Cc2ccc(F)cc2)c2ccccc2N1c1c(Cl)cccc1Cl`: the growth in [1] is 54.6%; in experiment [3], 81%; in experiment [4], 62.9%; in experiment [5], 67.5%; in experiment [6], 106%; in [7], 83%. In addition, the growth in [8] is 74.1%.

Regarding `Cc1ccc2nc(CN(CCN(Cc3nc4ccc(C)cc4[nH]3)Cc3nc4ccc(C)cc4[nH]3)Cc3nc4ccc(C)cc4[nH]3)[nH]c2c1`, the growth in [1] was -97.5% (active); in experiment [9], -96.7% (active); in experiment [2], -73.7% (active); in experiment [3], -80.9% (active); in experiment [4] it was -99.2% (active); in experiment [7], -61.7% (active).

For the compound `COc1ccc(C(=O)c2cc(C)c(OC)c(C)c2)cc1OC(=O)CCl`, the growth in experiment [1] was 44.9%; in experiment [9], 31.4%; in experiment [2], 45.8%; in [3], 62.6%; in [4], 21.4%; in experiment [6], 44.1%. Further, the growth in experiment [7] is 8.68% (active); in experiment [8], 5.7% (active).

With `Cc1ccc(NC(=O)c2nc(S(C)=O)oc2-c2ccc(F)cc2)cc1Nc1nccc(-c2cccnc2)n1` (centres undefined), the growth in experiment [1] is 73.8%; in experiment [9], 38.7%; in [2] it was 84.5%; in experiment [3] it was 130%; in [4] it was 31.5%; in [6] it was 107%. For the same compound, the growth is 2.57% (active) in [7] and 0.215% (active) in experiment [8].

As for `CCCCN(CCCC)CCC(=O)c1ccc(OC)c2ccccc12`, the growth was 92.8% in experiment [1]; 94.9% in [9]; 97.8% in [3]; 92.3% in [4]; 52.1% in experiment [5]; 107% in experiment [6]. Moreover, the growth in [7] is 35.7%; in experiment [8], 28.6%.

Regarding `O=[N+]([O-])c1cc(F)c2cccnc2c1O`, the growth in experiment [1] is 110%; in [9], 93.5%; in experiment [2], 73.6%; in [3], 152%; in experiment [4], 89.4%; in experiment [7], 120%.

On to `O=C(Nc1ccc(Oc2ccc(NC(=O)Nc3ccccc3Cl)cc2)cc1)Nc1ccccc1Cl`, for which the growth in [1] was 76.5%; in experiment [9] it was 44.1%; in [2], 20.1%; in experiment [3], 75.1%; in experiment [4], 67.4%; in experiment [7], 42.4%.

Consider `COc1cc(C2CC(c3cccc(Nc4ccnc5cc(Cl)ccc45)c3)=NN2c2ccc(Cl)cc2)cc(OC)c1OC` (centres undefined), for which the growth in [9] was 57.1%; in experiment [2], 23.6%; in [3], 76.7%; in [4] it was 41.5%; in [5] it was -1.85% (active); in experiment [6] it was 64.9%. The growth in experiment [7] was 63.1%.

With `COc1ccc(C2CC(c3cccc(Nc4ccnc5cc(Cl)ccc45)c3)=NN2c2ccccc2)cc1` (centres undefined), the growth was 81.3% in [9]; 77.4% in [2]; 111% in experiment [3]; 58.8% in [4]; 19.9% in experiment [5]; 55.7% in experiment [6]. Moreover, the growth in [7] was 57.9%; in experiment [8] it was 64.3%.

As to `CC(=O)Nc1nonc1-c1nc2ccccc2n1Cc1ccc(C(C)(C)C)cc1`, the growth in experiment [9] is 82.2%; in [2], 46.1%; in experiment [3], 95.5%; in experiment [4], 82.1%; in experiment [5], 69%; in [6] it was -4.2% (active). The values for the growth in [7] and in experiment [8] were 78.4% and 51.7%, respectively.
